The list is not random: actives were taken first. Their share in the collection is about 4%.
Mtb FBA inh: Mtb FBA enzyme inhibitors, primary screen, biochemical, fluorescence, strain H37Rv; purified M. tuberculosis FBA, fluorescence read-out; inhibition, % at 1 µM; 2.3% of 360,000 active; AID 588726, 2011
GDH-TPI counter-1: GDH-TPI coupling enzyme inhibitors, primary screen, artefact control for M. tuberculosis FBA inhibitor project, biochemical, absorbance, full deck; GDH-TPI coupled enzyme counterscreen, NADH absorbance; inhibition, % at 4.8 µM; 1.2% of 360,000 active; AID 588335, 2011; in the data active means inhibition above about 30%
UGM FP inh: M. tuberculosis UGM enzyme inhibitors, primary screen, biochemical, fluorescence polarization, single point; inhibition, % at 10 µM; 0.06% of 320,000 active; UDP-galactopyranose mutase (Mycobacterium tuberculosis (strain ATCC 25618 / H37Rv)), …; purified UGM, fluorescence polarization probe displacement; in the data active means inhibition above about 10%, passing the limit was not always enough
Rv3671c protease: Rv3671c serine protease inhibitors, primary screen, biochemical, fluorescence polarization, M. tuberculosis H37Rv; P9WHR9; 0.048% of 320,000 active; inhibition, % at 5.96 µM; AID 2606, 2010; in the data active means inhibition above about 38%;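 further: extracellular domain of Rv3671c used as enzyme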
Target sequence (P9WHR9 whole entry, looked up, the tested form may be a part): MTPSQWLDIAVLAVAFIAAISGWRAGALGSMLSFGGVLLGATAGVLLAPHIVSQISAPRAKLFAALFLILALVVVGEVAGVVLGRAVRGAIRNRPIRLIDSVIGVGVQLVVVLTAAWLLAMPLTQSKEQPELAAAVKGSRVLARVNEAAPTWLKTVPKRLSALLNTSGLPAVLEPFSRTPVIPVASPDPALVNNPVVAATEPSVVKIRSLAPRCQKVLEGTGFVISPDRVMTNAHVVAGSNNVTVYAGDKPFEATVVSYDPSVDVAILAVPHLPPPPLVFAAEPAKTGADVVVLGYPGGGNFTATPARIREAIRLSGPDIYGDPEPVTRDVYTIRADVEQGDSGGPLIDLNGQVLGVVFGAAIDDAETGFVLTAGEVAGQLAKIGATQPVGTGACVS
RecA splice inh: Mtb RecA intein splicing inhibitors, primary screen, biochemical, fluorescence, HTS | cell-free RecA intein splicing | inhibition, % (concentration not given with the values) | 0.75% of 290,000 active | AID 2221, 2009; in the data active means inhibition above about 30%
Mtb bLac sens: beta-lactam sensitization of Mtb H37Rv, H37Rv; M. tuberculosis H37Rv growth with meropenem, percent inhibition; inhibition, % at 25 µM; 0.27% of 330,000 active; AID 434955, 2010; call rule not given here;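 further: growth measured after seven days incubation then overnight dye step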
Mtb FBA confirm: M. tuberculosis aldolase blockers, biochemical, fluorescence, strain H37Rv, confirmation; shares compounds with Mtb FBA inh; purified M. tuberculosis FBA, fluorescence read-out; inhibition, % at 1 µM; 78% of 5,600 active
GDH-TPI counter-2: GDH-TPI coupling enzyme inhibitors, artefact control for M. tuberculosis FBA inhibitor project, biochemical, fluorescence, high throughput | GDH-TPI coupled enzyme counterscreen | shares compounds with Mtb FBA inh | inhibition, % at 1 µM | 81% of 5,600 active; in the data active means inhibition above about 10%
Hits are given with their value. Unless noted, no stated cut-off is given here; in the data, active means inhibition above about 27%; inactive means the rest.

How did CCC1=C/C(=C/c2sc3ccccc3[n+]2CC)CC(C)(C)C1 do in these assays?
UGM FP inh: inactive; Rv3671c protease: inactive; RecA splice inh: inactive; Mtb bLac sens: inactive

How did Nc1ccc[n+](Cc2ccccn2)c1 do in these assays?
Mtb FBA inh: 60.7; GDH-TPI counter-1: inactive; UGM FP inh: inactive; Rv3671c protease: inactive; RecA splice inh: inactive; Mtb bLac sens: inactive; Mtb FBA confirm: inactive; GDH-TPI counter-2: inactive

What do the screens show for `CNc1ccc(Cl)cc1S(=O)(=O)c1ccccc1[N+](=O)[O-]`?
Mtb FBA inh: inactive

Results for CCN(CC)C(=O)COc1cc(C)cc2oc(=O)c3c(c12)CCCC3 ?
Mtb FBA inh: 80.9; GDH-TPI counter-1: inactive; UGM FP inh: inactive; RecA splice inh: inactive; Mtb bLac sens: inactive; Mtb FBA confirm: 60.7; GDH-TPI counter-2: 42.6

Results for Cc1cc(N2CCOCC2)nc2ccc(Cl)cc12 ?
Mtb FBA inh: inactive; GDH-TPI counter-1: inactive; UGM FP inh: inactive; Rv3671c protease: inactive; RecA splice inh: inactive; Mtb bLac sens: inactive

What do the screens show for `Cc1ccc(S(=O)(=O)N(C)c2ccc3c(c2)C(=O)c2ccccc2-3)cc1`?
Mtb FBA inh: inactive

How did Cc1c(C)c2ccc(OC(C)C(=O)N3CC[C@@]4(O)CCCC[C@H]4C3)cc2oc1=O (some centres undefined) do in these assays?
Mtb FBA inh: 96; GDH-TPI counter-1: inactive; UGM FP inh: inactive; Rv3671c protease: inactive; Mtb bLac sens: inactive; Mtb FBA confirm: active; GDH-TPI counter-2: active

What do the screens show for `O=C(Nc1ccc(O)c(C(=O)O)c1)Oc1ccccc1`?
Mtb FBA inh: 73; GDH-TPI counter-1: inactive; UGM FP inh: inactive; Rv3671c protease: inactive; RecA splice inh: inactive; Mtb bLac sens: inactive; Mtb FBA confirm: 138; GDH-TPI counter-2: 99

How did Cc1cc(N2CCOCC2)ccc1/C=C1\NC(=O)N(CC(=O)Nc2ccc(F)cc2)C1=O do in these assays?
Mtb FBA inh: inactive; GDH-TPI counter-1: inactive; UGM FP inh: inactive; Rv3671c protease: inactive; RecA splice inh: inactive; Mtb bLac sens: inactive

What do the screens show for `CCOc1ncccc1C(=O)OCC(=O)Nc1ccc(-c2nc3ccc(C)cc3s2)cc1`?
Mtb FBA inh: 34.1; GDH-TPI counter-1: inactive; UGM FP inh: inactive; Rv3671c protease: inactive; RecA splice inh: inactive; Mtb bLac sens: inactive; Mtb FBA confirm: 33.0; GDH-TPI counter-2: 22.5

Results for COc1ccc(-c2oc3ccccc3c2C(=O)OCc2ccccc2)cc1 ?
Mtb FBA inh: 99; GDH-TPI counter-1: inactive; UGM FP inh: inactive; Rv3671c protease: inactive; RecA splice inh: inactive; Mtb bLac sens: inactive; Mtb FBA confirm: active; GDH-TPI counter-2: 175

Results for O=C(Nc1ccc2c(c1)C(=O)NC2=O)c1ccccc1Cl ?
Mtb FBA inh: 30; GDH-TPI counter-1: inactive; UGM FP inh: inactive; Rv3671c protease: inactive; RecA splice inh: inactive; Mtb bLac sens: inactive; Mtb FBA confirm: inactive; GDH-TPI counter-2: inactive

How did CCN(CC)CCCNc1cc2n(c(=O)n1)CCc1cc(OC)c(OC)cc1-2 do in these assays?
Mtb FBA inh: 41; GDH-TPI counter-1: inactive; UGM FP inh: inactive; Rv3671c protease: inactive; RecA splice inh: inactive; Mtb bLac sens: inactive; Mtb FBA confirm: inactive; GDH-TPI counter-2: inactive

Results for CN1C(=O)c2ccccc2N(C)C1c1ccccc1Cl (centres undefined) ?
Mtb FBA inh: 64.5; GDH-TPI counter-1: inactive; UGM FP inh: inactive; Rv3671c protease: inactive; RecA splice inh: inactive; Mtb bLac sens: inactive; Mtb FBA confirm: 56.7; GDH-TPI counter-2: 38.3

Results for COc1ccccc1-c1cc2nc(-c3ccccc3)cc(N3CCN(C(=O)c4ccoc4)CC3)n2n1 ?
Mtb FBA inh: 55; GDH-TPI counter-1: inactive; Mtb FBA confirm: inactive; GDH-TPI counter-2: inactive

What do the screens show for `Cc1c(C)c2cc(Cl)c(OCc3nn[nH]n3)cc2oc1=O`?
Mtb FBA inh: 55.5; GDH-TPI counter-1: inactive; UGM FP inh: inactive; Rv3671c protease: inactive; RecA splice inh: inactive; Mtb bLac sens: inactive; Mtb FBA confirm: 92.0; GDH-TPI counter-2: 75.0

Results for CC(=O)N1CCN(C(=O)c2cc(-c3cccc4ccccc34)nc3ccccc23)CC1 ?
Mtb FBA inh: inactive; GDH-TPI counter-1: inactive; UGM FP inh: inactive; Rv3671c protease: inactive; RecA splice inh: inactive; Mtb bLac sens: inactive

What do the screens show for `Cc1ccc(CCN2CC(C(=O)NCCN(C)C)CC2=O)cc1` (centres undefined)?
Mtb FBA inh: inactive; GDH-TPI counter-1: inactive; UGM FP inh: inactive; Rv3671c protease: inactive; RecA splice inh: inactive; Mtb bLac sens: inactive

What do the screens show for `CCOc1ccc(C(=O)NC(C(=O)NCC(c2cccs2)N(C)C)C(C)C)cc1` (centres undefined)?
Mtb FBA inh: inactive; GDH-TPI counter-1: inactive; UGM FP inh: inactive; Rv3671c protease: inactive; Mtb bLac sens: inactive

Results for CCCC(=O)N1CCC1(C)C(=O)Nc1ccc2c(c1)OCCO2 (centres undefined) ?
Mtb FBA inh: inactive; GDH-TPI counter-1: inactive

How did COc1ccc2oc(C(=O)Nc3ccc(S(=O)(=O)N(C)C4CCN(C)CC4)cc3)c(C)c2c1 do in these assays?
Mtb FBA inh: inactive; GDH-TPI counter-1: inactive; UGM FP inh: inactive; Rv3671c protease: inactive; RecA splice inh: inactive; Mtb bLac sens: inactive

How did Cc1ccccc1CNC(=O)c1ccccc1N do in these assays?
Mtb FBA inh: 78; GDH-TPI counter-1: inactive; Rv3671c protease: inactive; RecA splice inh: inactive; Mtb bLac sens: inactive; Mtb FBA confirm: active; GDH-TPI counter-2: 191

What do the screens show for `CC1(C)Cc2c(cnn2-c2ccccc2)-c2c1c1ccccc1n2CC(O)CBr` (centres undefined)?
Mtb FBA inh: 31; GDH-TPI counter-1: inactive; UGM FP inh: inactive; Rv3671c protease: inactive; RecA splice inh: inactive; Mtb bLac sens: inactive; Mtb FBA confirm: 163; GDH-TPI counter-2: 107

What do the screens show for `OC[C@@H]1[C@@H](c2ccc(Cl)cc2)C(c2cccc(Cl)c2)=NN1c1ccccc1`?
Mtb FBA inh: 63.3; GDH-TPI counter-1: inactive; Mtb FBA confirm: 158.3; GDH-TPI counter-2: 102.1

How did C#CCOCCOCCOCCNc1nc(N2CCN(C(=O)[C@H](CCC(=O)O)n3cc([C@@H](N)CC(N)=O)nn3)CC2)nc(N2CCN(C(=O)[C@H](CCC(=O)O)n3cc([C@@H](N)CC(N)=O)nn3)CC2)n1 do in these assays?
Mtb FBA inh: inactive; GDH-TPI counter-1: inactive; UGM FP inh: inactive; Rv3671c protease: inactive; Mtb bLac sens: inactive

Screening results deposited in PubChem by several laboratories.
